Compound activity as filed in PubChem BioAssay.
The sample as a whole holds a higher share of hits than the screen did.
VCAM1 TNFa pot = TNF alpha stimulated VCAM1 expression potentiation; HUVEC TNFa-stimulated VCAM-1 immunofluorescence, high-content imaging; scaled per plate to unstimulated/TNFa-only wells; 0.19% of 93,000 active; activation, % at 2 µM;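 active = activation above the screen mean plus 3 SD, with well images confirming the hit on visual review, cut at about 28% in these data, passing the limit was not always enough; inconclusive = activation above that limit but images do not confirm it; inactive = activation not above that limit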;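 also: signal is the number of cytoplasmic VCAM-1 stained grains per positive cell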
VCAM1 pot conf = enhancers of VCAM1 induction in HUVEC – imaging, triplicate retest, confirmation; shares compounds with VCAM1 TNFa pot; HUVEC TNFa-stimulated VCAM-1 immunofluorescence imaging; activation, % at 2 µM; 230 tested, under 10 active; AID 1034;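 active = activation above 30% in triplicate retests at 2 µM, then confirmed by visual review of the well images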
Hits are given with their value; – = inactive; ? = inconclusive.

SMILES	VCAM1 TNFa pot	others
N#Cc1c(NC(=O)CCC(=O)O)sc2c1CCCC2	?	VCAM1 pot conf=–
CCc1c(C)sc(NC(=O)CC#N)c1C#N	–
COCCn1c(=S)[nH]c2ncccc2c1=O	?	VCAM1 pot conf=–
O=C(c1ccc(-c2ccccc2)cc1)N1CCN(c2ncccn2)CC1	?	VCAM1 pot conf=–
CC(=O)NC(Cc1ccccc1)C(=O)N1CCN(C(=O)c2cccs2)CC1 (stereo unspecified)	–
CCn1cc(C(=O)NCc2ccco2)c2cc(OC)c(OC)cc2c1=O	?	VCAM1 pot conf=–
FC(F)(F)c1cc(-c2ccc3c(c2)OCO3)nc(NCc2ccco2)n1	–
CCn1c(SCc2nc(-c3cccs3)no2)nnc1-c1c[nH]c2ccccc12	–
CC(C)c1cc(C(=O)NCc2ccco2)no1	–
Cc1ccc(S(=O)(=O)NCCCNC(=O)c2ccccc2)cc1	–
CCOC(=O)c1ccc(NC(=O)C(C)N2C(=O)c3ccccc3C2=O)cc1 (stereo unspecified)	–
C#CCSc1nc(Cc2ccc(Cl)cc2)nc2ccccc12	–
Cc1ccc(SCc2nc(-c3cccnc3)no2)cc1	–
CC(C)c1ccc(NC(=O)c2ccc(Br)o2)cc1	–
CCOc1nc(-c2ccccc2)ccc1-c1noc(COC)n1	?	VCAM1 pot conf=–
Cn1c(Cc2ccccc2)nnc1SCC(=O)Nc1ccc2c(c1)OCO2	–
COc1ccc(-n2ccnc2SCC(=O)Nc2ccccc2)cc1	80.8	VCAM1 pot conf=–
CC(C)CCNC(=O)CSc1nnc(-c2ccc(S(=O)(=O)N3CCCC3)cc2)n1C	–
COC(=O)CSC1=C(C#N)C(c2ccc(F)cc2)CC(=O)N1 (stereo unspecified)	32	VCAM1 pot conf=–
CC(CO)Nc1nc(SCc2ccccc2)nc2sc3c(c12)CCC3 (stereo unspecified)	–
CC(=O)Oc1oc(-c2ccccc2)nc1/C=N/c1ccccn1	89	VCAM1 pot conf=–
Cc1noc(C)c1S(=O)(=O)N1CCCC(C(=O)Nc2cccnc2)C1 (stereo unspecified)	–
O=C(Nc1ccc2oc(-c3ccccc3)nc2c1)c1ccc2c(c1)OCCO2	30	VCAM1 pot conf=–
NC(=O)C1CCN(C(=O)CCCCCn2c(=O)[nH]c3ccsc3c2=O)CC1	?	VCAM1 pot conf=–
O=C(CC(NS(=O)(=O)c1ccc(Cl)cc1)c1ccco1)N1CCc2ccccc21 (stereo unspecified)	–
SMILES	VCAM1 TNFa pot	others
Cc1ccc(NC(=O)C2CCN(S(=O)(=O)c3c(C)[nH]c(=O)[nH]c3=O)CC2)cc1	–
Cc1cc(C(F)(F)F)nc(NCc2cccnc2)n1	?	VCAM1 pot conf=–
COC(=O)c1ccc(CSc2nc(N3CCOCC3)c3c(c2C#N)CC(C)(C)OC3)o1	–
O=c1cc(-c2ccccc2)nc2nc(CCc3ccccc3)[nH]n12	47.7	VCAM1 pot conf=–
CC1(C)C(c2cccs2)=[N+]([O-])C2(CCCCC/C2=N\NC(N)=O)N1O (stereo unspecified)	–
CC(C)[C@H](NC(=O)OC(C)(C)C)c1nnc(SCc2cccc(F)c2)o1	–
CC(Nc1cc(=O)n(C)c(=O)[nH]1)c1ccccc1 (stereo unspecified)	–
CC(=O)c1c(C)n([O-])c2cc(C)ccc2[n+]1=O	–
c1ccc(SCc2nc3ccccc3[nH]2)nc1	–
CC(C)(C)NS(=O)(=O)c1ccc(CCC(=O)N2CCCCC2)cc1	–
CCOC(=O)C1CCCN(c2ncnc3c2cnn3-c2ccc(Cl)cc2)C1 (stereo unspecified)	39.7	VCAM1 pot conf=–
Cn1c(Cn2nnc3ccccc32)nnc1SCC(=O)N1CCc2ccccc21	–
CCOC(=O)C(C)n1cnc2c(cnn2-c2ccc(Cl)cc2)c1=O (stereo unspecified)	–
CCCc1ccc(-c2cc(NC(=O)CSc3n[nH]c(N)n3)n(-c3ccccc3)n2)cc1	–
O=C(CNC(=O)c1ccco1)OCc1ccc(Cl)cc1	–
CCOC(=O)CSc1nc(-c2ccccc2)nc2c1oc1ccccc12	–
Cn1c(-c2ccc3c(c2)OCO3)cnc1NCc1ccccc1	51	VCAM1 pot conf=–
Cc1cccc(C2Nc3ccccc3C(=O)N2c2ccc(F)cc2)n1 (stereo unspecified)	–
Nc1c(Cl)cc(Cl)cc1C(=O)OCC(=O)NC1CC1	–
CC(C)Oc1cc(NC(=O)CSCC(=O)Nc2cccc(C(F)(F)F)c2)c(Cl)cc1Cl	–
CC(Sc1nnc(-c2cccs2)n1-c1ccccc1)C(=O)NCc1ccco1 (stereo unspecified)	–
CCOC(=O)c1c(-c2ccc(Cl)cc2)cn2ccccc12	–
COC(=O)c1nc2nc(C)cc(=O)n2[nH]1	–
Nc1ccccc1NC(=O)c1ccccc1	–
Cc1c(NC(=O)N(C)C)c(=O)n(-c2ccccc2)n1C	–
COc1ccc(NC(=O)CSc2nccc(C)n2)cc1	–
O=C(NCc1ccco1)c1sc2cc(F)ccc2c1Cl	44	VCAM1 pot conf=–
COc1ccc(CN(CC(=O)NCc2ccco2)C(=O)CCC(=O)Nc2nccs2)cc1	–
